Results filed as inconclusive are left out. A number with no mark means an inactive call. Unless noted, calls follow the shape of the dose curve; as a rule, active = well fitted activation curve with a large enough effect in the repeat runs; inconclusive = weak or mixed curves, or effect the other way; inactive = no such curve, though single readings can be large or run the other way. Where a SMILES comes first, the peptide text is derived from it. [ ]: non-standard residue; d: D form. pGlu = O=C1CC[C@@H](C(=O)O)N1
Assay: qHTS assay to identify small molecule antagonists of the estrogen related receptor signaling pathway with the pleiotropic PPARgamma coactivator (PGC) from Tox21 10K library - cell viability counter screen (AID 1224840; active = well fitted cell-killing curve with a large enough effect in the repeat runs, not every such curve was filed as active; also: nearly all actives have a fitted effect of over 40% in size)
Details: PGC/ERR reporter cells viability, CellTiter-Fluor, 17.5 h; series mostly up to 92.4 µM; viability change, negative = cytotoxic: at the top concentration
Procedure, shortened: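 Seeded PGC/ERR cells (2,000/well, 6 h, 37 C/5% CO2) get compound by pin tool; 17.5 h incubation at 37 C; CellTiter-Fluor added, 30 min, fluorescence measured.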
% is scaled to controls: 0 for no effect and ±100 for the full control effect.

SMILES	viability change, negative = cytotoxic
Cc1ccc(C(=O)c2ccc(CC(=O)O)n2C)cc1	5.76% [at 42.5 µM]
Clc1cc(Cl)cc(Cl)c1	-0.38%
CO/N=C(\C(=O)N[C@@H]1C(=O)N2C(C(=O)O)=C(CSc3nc(=O)c(O)nn3C)CS[C@H]12)c1csc(N)n1	11.8% [at 42.5 µM]
CCNC(=O)[C@@H]1CCCN1C(=O)[C@H](CCCN=C(N)N)NC(=O)[C@H](CC(C)C)NC(=O)CNC(=O)[C@H](Cc1ccc(O)cc1)NC(=O)[C@H](CO)NC(=O)[C@H](Cc1c[nH]c2ccccc12)NC(=O)[C@H](Cc1cnc[nH]1)NC(=O)[C@@H]1CCC(=O)N1 ([pGlu]HWSYGLRP-NHEt)	10.4% [at 42.5 µM]
CCCO[Si](OCCC)(OCCC)OCCC	7.06%
CCCCCCCCCCCCSC	-3.6%
CC(C)(C)c1ccc(-c2ccc(C(C)(C)C)cc2)cc1	3.87%
CC(C#N)(CCC(=O)O)N=NC(C)(C#N)CCC(=O)O (centres undefined)	3.74%
NCCCC[C@H](N[C@@H](CCc1ccccc1)C(=O)O)C(=O)N1CCC[C@H]1C(=O)O	2.65% [at 42.5 µM]
COc1cc(C)nc(-n2nc(C)cc2OC)n1	0.201% [at 42.5 µM]
O=[N+]([O-])c1ccc(/C=N\O)o1	0.732% [at 42.5 µM]
O=S(=O)(O)c1cccc2c(S(=O)(=O)O)cccc12	1.08%
CCCCCC(=O)OCCc1ccccc1	7.19%
COc1ccccc1OCC1CNC(=O)O1 (centres undefined)	3.27% [at 42.5 µM]
CCCCCC(C)N (centres undefined)	6.92% [at 42.5 µM]
COC(=O)C1=C(C)NC(C)=C(C(=O)OC(C)C)C1c1cccc2nonc12 (centres undefined)	-22.4% [at 42.5 µM]
CCC(C(=O)NC(=O)NC(C)=O)c1ccccc1 (centres undefined)	2.28% [at 42.5 µM]
CC(=O)Oc1cccc(C)c1	17.7% [at 42.5 µM]

Assay: qHTS assay to identify small molecule antagonists of the estrogen related receptor signaling pathway with the pleiotropic PPARgamma coactivator (PGC) from Tox21 10K library (AID 1224841; call rule not given here; also: actives are mostly falling curves and most rising ones were filed inactive; nearly all actives have a fitted effect of over 50% in size)
Details: PGC/ERR reporter cell line, ONE-Glo luciferase, 18 h; series mostly up to 92.4 µM; activity, negative = inhibition: at the top concentration
Procedure, shortened: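 Test chemicals dissolved in DMSO were applied to pre-incubated (6 h) PGC/ERR cells at 2,000 cells/well for an 18 h, 37 C treatment; reporter luminescence was then read using One-Glo.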

SMILES	activity, negative = inhibition
CCCCCCC#CC(=O)OC	0.806%
O=Cc1cccc(Br)c1	9.64%
Cc1ccc(C(=O)c2ccc(CC(=O)O)n2C)cc1	-9.98% [at 42.5 µM]
CC(C)C[C@@H](N)C(=O)O	0.755% [at 19 µM]
O=C(O)CC(C(=O)O)S(=O)(=O)O (centres undefined)	11.5%
CC1(C)OC[C@@H](COC(=O)CCc2ccc(OC[C@@H](O)CNCCNC(=O)N3CCOCC3)cc2)O1	0.309% [at 42.5 µM]
Clc1cc(Cl)cc(Cl)c1	0.654%
CO/N=C(\C(=O)N[C@@H]1C(=O)N2C(C(=O)O)=C(CSc3nc(=O)c(O)nn3C)CS[C@H]12)c1csc(N)n1	12.4% [at 42.5 µM]
CCNC(=O)[C@@H]1CCCN1C(=O)[C@H](CCCN=C(N)N)NC(=O)[C@H](CC(C)C)NC(=O)CNC(=O)[C@H](Cc1ccc(O)cc1)NC(=O)[C@H](CO)NC(=O)[C@H](Cc1c[nH]c2ccccc12)NC(=O)[C@H](Cc1cnc[nH]1)NC(=O)[C@@H]1CCC(=O)N1 ([pGlu]HWSYGLRP-NHEt)	-21.1% [at 42.5 µM]
CCCO[Si](OCCC)(OCCC)OCCC	-0.111%
CC(C)(C)c1ccc(-c2ccc(C(C)(C)C)cc2)cc1	10.1%
CC(C#N)(CCC(=O)O)N=NC(C)(C#N)CCC(=O)O (centres undefined)	1.03%
CCCCOCCOC(=O)CCCCCCCCC(=O)OCCOCCCC	5.36%
COc1cc(C)nc(-n2nc(C)cc2OC)n1	4.4% [at 42.5 µM]
O=S(=O)(O)c1cccc2c(S(=O)(=O)O)cccc12	16.3%
CCCCCC(=O)OCCc1ccccc1	4.54%
COC(=O)C1=C(C)NC(C)=C(C(=O)OC(C)C)C1c1cccc2nonc12 (centres undefined)	-21% [at 42.5 µM]
CCC(C(=O)NC(=O)NC(C)=O)c1ccccc1 (centres undefined)	-2.4% [at 42.5 µM]
CC(=O)Oc1cccc(C)c1	8.34% [at 42.5 µM]

Assay: qHTS assay to identify small molecule agonists of the estrogen related receptor signaling pathway with the pleiotropic PPARgamma coactivator (PGC) from Tox21 10K library (AID 1224842); also: nearly all actives have a fitted effect of over 15% in size
Details: PGC/ERR reporter cell line, luciferase ONE-Glo, 18 h; series mostly up to 92.4 µM; activation: at the top concentration
Procedure, shortened: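 Luminescence from One-Glo (30 min, room temperature) measured after PGC/ERR cells had 18 h at 37 C with pinned compound (23 nL in DMSO). Cells had been seeded at 2,000 per well and pre-incubated 6 h.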

SMILES	activation
CCCCCCC#CC(=O)OC	0.271%
O=Cc1cccc(Br)c1	3.23%
Cc1ccc(C(=O)c2ccc(CC(=O)O)n2C)cc1	-3.12% [at 42.5 µM]
COc1ccc2cc1Oc1cc3c(cc1OC)CC[N+](C)(C)[C@H]3Cc1ccc(cc1)Oc1c(OC)c(OC)cc3c1[C@@H](C2)[N+](C)(C)CC3	-1.15% [at 42.5 µM]
CC(C)C[C@@H](N)C(=O)O	-0.0839% [at 19 µM]
O=C(O)CC(C(=O)O)S(=O)(=O)O (centres undefined)	3.57%
CC1(C)OC[C@@H](COC(=O)CCc2ccc(OC[C@@H](O)CNCCNC(=O)N3CCOCC3)cc2)O1	0.0857% [at 42.5 µM]
Clc1cc(Cl)cc(Cl)c1	-0.582%
CO/N=C(\C(=O)N[C@@H]1C(=O)N2C(C(=O)O)=C(CSc3nc(=O)c(O)nn3C)CS[C@H]12)c1csc(N)n1	3.48% [at 42.5 µM]
CCNC(=O)[C@@H]1CCCN1C(=O)[C@H](CCCN=C(N)N)NC(=O)[C@H](CC(C)C)NC(=O)CNC(=O)[C@H](Cc1ccc(O)cc1)NC(=O)[C@H](CO)NC(=O)[C@H](Cc1c[nH]c2ccccc12)NC(=O)[C@H](Cc1cnc[nH]1)NC(=O)[C@@H]1CCC(=O)N1 ([pGlu]HWSYGLRP-NHEt)	-5.8% [at 42.5 µM]
CCCO[Si](OCCC)(OCCC)OCCC	-0.0298%
CC(C)(C)c1ccc(-c2ccc(C(C)(C)C)cc2)cc1	3.7%
CC(C#N)(CCC(=O)O)N=NC(C)(C#N)CCC(=O)O (centres undefined)	0.345%
CCCCOCCOC(=O)CCCCCCCCC(=O)OCCOCCCC	1.67%
COc1cc(C)nc(-n2nc(C)cc2OC)n1	-0.0368% [at 42.5 µM]
O=S(=O)(O)c1cccc2c(S(=O)(=O)O)cccc12	5.85%
CCCCCC(=O)OCCc1ccccc1	2.08%
COc1ccccc1OCC1CNC(=O)O1 (centres undefined)	-8.34% [at 42.5 µM]
COC(=O)C1=C(C)NC(C)=C(C(=O)OC(C)C)C1c1cccc2nonc12 (centres undefined)	-5.91% [at 42.5 µM]
CCC(C(=O)NC(=O)NC(C)=O)c1ccccc1 (centres undefined)	-0.737% [at 42.5 µM]
CC[C@H]1OC(=O)[C@H](C)[C@@H](O[C@H]2C[C@@](C)(OC)[C@@H](O)[C@H](C)O2)[C@H](C)[C@@H](O[C@@H]2O[C@H](C)C[C@H](N(C)C)[C@H]2O)[C@](C)(OC)C[C@@H](C)C(=O)[C@H](C)[C@@H](O)[C@]1(C)O	-2.74%
CC(=O)Oc1cccc(C)c1	2.63% [at 42.5 µM]
